The full ranking holds about 35,000 sequences; the median of “fluorescence intensity (a.u.)” is about 10,000, and the highest 2% start at about 52,000. This is one part of a sample in which the highest values are shown more often than they occur.
These sequences were tested against T1, OsWOX13 (Oryza sativa, UniProt Q5QMM3 1-267) (assay: protein-binding microarray (RPBM); PBS, 2% BSA, 51.3 ng/ul salmon testes DNA, 50 uM zinc acetate, 200 nM TF, 25 C, 1 h; high values mean tight binding). Settings: protein: recombinant; tags: N-terminal polyhistidine and DsRed monomer fusion (pET32a); label: CyDye5-dUTP incorporated in the synthesized complementary strand; 3' TTTTT single-stranded linker to array surface; dsDNA, one strand shown.
T1 sequence: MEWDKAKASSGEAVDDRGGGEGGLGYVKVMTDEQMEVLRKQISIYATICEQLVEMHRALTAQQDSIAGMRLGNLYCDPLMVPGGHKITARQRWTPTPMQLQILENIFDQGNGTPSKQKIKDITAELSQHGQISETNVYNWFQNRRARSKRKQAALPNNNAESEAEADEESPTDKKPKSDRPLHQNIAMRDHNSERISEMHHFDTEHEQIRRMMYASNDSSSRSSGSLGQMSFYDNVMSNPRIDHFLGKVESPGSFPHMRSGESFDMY
In short: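 Binding signal is reported as fluorescence intensity per feature (arbitrary units) from an Axon 4000B scanner. Incubation used 200 nM of each Ni–NTA-purified, N-terminally polyhistidine- and DsRed-fused transcription factor from E. coli BL21-CodonPlus on a double-stranded custom Agilent array for 1 h at 25 °C, with 50 µM zinc acetate in the buffer, followed by washing.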
For “TAATAATTTATTATGTGTATGTGTATGGCTAGGATACAGCCGGAGTCACCTAGTGCAG”, the binding signal was 16500 fluorescence intensity (a.u.).
“CATTGATTGACATTGTTGAGGCAGTACTGTTACAGTTGAGCGGAGTCACCTAGTGCAG” was tested, and the binding signal was 59400 fluorescence intensity (a.u.).
In the case of “AAGAATTAATTAATGTTTAACTAGATGGCCTTATTATCTCCGGAGTCACCTAGTGCAG”, the binding signal is reported as 34300 fluorescence intensity (a.u.).
For “TGATGATTAGTCGATTACTGTTTTCCTATAGCCATCGTTACGGAGTCACCTAGTGCAG”, the binding signal was 30100 fluorescence intensity (a.u.).
For “TTTCTTTTGAAATTGATTACAATCTACATAAGGAGAGTCGCGGAGTCACCTAGTGCAG”, the binding signal was 16500 fluorescence intensity (a.u.).
In the case of “CAAACGGGTAATTAACTGGGATTAATTTGCCATAAGCCGACGGAGTCACCTAGTGCAG”, the binding signal is reported as 53100 fluorescence intensity (a.u.).
With “TAACTAATTACCAAACAGATCGTACCCCACCATAAGAATCCGGAGTCACCTAGTGCAG” the binding signal was 29200 fluorescence intensity (a.u.).
“TCTGATTGACGGTGTTTGCAAGCAGAGTTCCTCTTCTTGGCGGAGTCACCTAGTGCAG” was tested, and the binding signal was 61500 fluorescence intensity (a.u.).
With “GGGAAGACGAGATTGAGTGGATCAAAAGCCCTAAACCAATCGGAGTCACCTAGTGCAG” the binding signal was 8660 fluorescence intensity (a.u.).
In the case of “TAAGATAAATTAATTGGTAACCTTGTATGTCCATAAGGGTCGGAGTCACCTAGTGCAG”, the binding signal is reported as 45400 fluorescence intensity (a.u.).
For “TGAATTACTCAATTGAATTGGTGTTATGTAATAAACTGCTCGGAGTCACCTAGTGCAG”, the binding signal was 5970 fluorescence intensity (a.u.).
With “CAGAATGACAACATTGACTGATTGACACTAGAAATACATACGGAGTCACCTAGTGCAG” the binding signal was 39000 fluorescence intensity (a.u.).
For “TCGTGATTAGAATCTTAATCTCTAGCCTGTCTTTGCTTGCCGGAGTCACCTAGTGCAG”, the binding signal was 56200 fluorescence intensity (a.u.).
“ATATAAATTGACTATTAAATATATTGACTATATGTAAATTCGGAGTCACCTAGTGCAG” was tested, and the binding signal was 25600 fluorescence intensity (a.u.).
For “GCTATTAGATTGACTATATATGAATTGGAGCTAGTAGTTGCGGAGTCACCTAGTGCAG”, the binding signal was 42900 fluorescence intensity (a.u.).
For “TTATAATTAGTATTTTCATTGTTGTTAGATGATAAAACATCGGAGTCACCTAGTGCAG”, the binding signal was 17500 fluorescence intensity (a.u.).
In the case of “AAAATATATAATTATTATTTATTTTATTATGACATGATATCGGAGTCACCTAGTGCAG”, the binding signal is reported as 17400 fluorescence intensity (a.u.).
With “AAGATGAGGTGATAGACTGACTAGCACTGAGCTTGCCCGGCGGAGTCACCTAGTGCAG” the binding signal was 14400 fluorescence intensity (a.u.).
For “AGAATATGATTTTAAAATTAATTTTAGGGGAGGGTTTTACCGGAGTCACCTAGTGCAG”, the binding signal was 26000 fluorescence intensity (a.u.).
With “AACTTATAAATTGATTTATAAGTCTAAATAAAGAGGCACCCGGAGTCACCTAGTGCAG” the binding signal was 55800 fluorescence intensity (a.u.).
With “TATTCAAATCATTTAAGTAATTATTTATTCTTTTCATATCCGGAGTCACCTAGTGCAG” the binding signal was 10000 fluorescence intensity (a.u.).
For “ATGTATATTAATTACTAGCCAAATGGTTAGCATGATTACTCGGAGTCACCTAGTGCAG”, the binding signal was 10900 fluorescence intensity (a.u.).
For “TGCCCTTACCTGTGGTTTCTCCCGCGGCGGCGGGGTGGAGCGGAGTCACCTAGTGCAG”, the binding signal was 65500 fluorescence intensity (a.u.).
“GATTTAAACTGAAACGAACAGATTCTTTGTTCTTTGCATACGGAGTCACCTAGTGCAG” was tested, and the binding signal was 9800 fluorescence intensity (a.u.).
“TTTGGATTGGGTTTGGTGGTTGGGTGGGAGGGAGGGAGCTCGGAGTCACCTAGTGCAG” was tested, and the binding signal was 18700 fluorescence intensity (a.u.).
For “GGTTGTTAGCACATGATTAATTGTATTAAAACAACTTAAACGGAGTCACCTAGTGCAG”, the binding signal was 3580 fluorescence intensity (a.u.).
For “GAAGTTATTAACAAATTAGATACATCTCTTGTTTAGATTACGGAGTCACCTAGTGCAG”, the binding signal was 4700 fluorescence intensity (a.u.).
With “AGTTTCCTAATCTATTATATGATAGTACTCGGTCGGAGCTCGGAGTCACCTAGTGCAG” the binding signal was 3210 fluorescence intensity (a.u.).
With “CATTTGACTGAACAAGAACAGTAGGATCAATCTTTGTGCACGGAGTCACCTAGTGCAG” the binding signal was 16900 fluorescence intensity (a.u.).
“TTTTGCTTGATTGGTGGTCTGATGTATTTGATGAGTGCGACGGAGTCACCTAGTGCAG” was tested, and the binding signal was 31300 fluorescence intensity (a.u.).
For “ATGAATTAGATTAGATGTATATTTGAGGGAGTTAAAGTGGCGGAGTCACCTAGTGCAG”, the binding signal was 20800 fluorescence intensity (a.u.).
For “TTCATGATATCAATTTATGAGCATCAAAAGATTACCATGCCGGAGTCACCTAGTGCAG”, the binding signal was 6980 fluorescence intensity (a.u.).
“CATAATTGAGTCTGATTGGCACAAACCTAGAGAACATGCCCGGAGTCACCTAGTGCAG” was tested, and the binding signal was 65500 fluorescence intensity (a.u.).
With “AAGAAAACCTAATTGTTACTACCATTTACCAAACCTACCACGGAGTCACCTAGTGCAG” the binding signal was 3910 fluorescence intensity (a.u.).
For “ACAAGTTGATGGGGACACTTTTCTTATGTAGTATATAATTCGGAGTCACCTAGTGCAG”, the binding signal was 3270 fluorescence intensity (a.u.).
“TCTGATTTAACTGCATTGCATTTGTGTCATTGACATGTGGCGGAGTCACCTAGTGCAG” was tested, and the binding signal was 42600 fluorescence intensity (a.u.).
For “ATGATTGCTTAAGAATAATTGGTGACTTGCTACGAATGTGCGGAGTCACCTAGTGCAG”, the binding signal was 51300 fluorescence intensity (a.u.).
“TGGCCAAATTCTGTCAATTGCATTTGATGGAGCTGGGCTTCGGAGTCACCTAGTGCAG” was tested, and the binding signal was 11200 fluorescence intensity (a.u.).
For “ATTAATTGAGTTTTATTTTATTGTAAATTTGATTTAATAGCGGAGTCACCTAGTGCAG”, the binding signal was 37200 fluorescence intensity (a.u.).
In the case of “ATTAAATTTGGGCTAACTGGCCTCCACACATCCCATATAACGGAGTCACCTAGTGCAG”, the binding signal is reported as 11000 fluorescence intensity (a.u.).
With “GTAGTTCTTGATGTATTTCAATTAGAACCTTAATTTTCCACGGAGTCACCTAGTGCAG” the binding signal was 3390 fluorescence intensity (a.u.).
In the case of “TAAATATATTGTCAAATTATATTTAATGTTTTATTTGATACGGAGTCACCTAGTGCAG”, the binding signal is reported as 3180 fluorescence intensity (a.u.).
With “TGTAATTATAATTTATTTTATTGTGATTTGATTTATCATCCGGAGTCACCTAGTGCAG” the binding signal was 59800 fluorescence intensity (a.u.).
With “AATTAATTATCATCATTACCGCAAATTCTCAAAAGTCAGGCGGAGTCACCTAGTGCAG” the binding signal was 41200 fluorescence intensity (a.u.).

— publication PMC7819943, “Rice protein-binding microarrays: a tool to detect cis-acting elements near promoter regions in rice”
